Screens as filed in PubChem.
CtBP-E1A inh = inhibitors of CtBP/E1A interaction; AlphaScreen GST-E1A/His-CtBP binding, 1536-well; active compounds read low; activity change, % (concentration not given with the values); hit rate 0.49% among 340,000; AID 651724; in the data active means activity change below about -65%; inconclusive means mostly about -30% to -63%
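Homogeneous bead-based format: GST-tagged E1A captured on glutathione donor beads, His-tagged CtBP on nickel acceptor beads; compounds precede bead addition by 2 h at 37 °C.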
Six1-Eya2 blk = Six1/Eya2 interaction inhibition; Q15475+O00167; AlphaScreen GST-Six1/His-Eya2 binding, biochemical; active compounds read low; activity change, % (concentration not given with the values); hit rate 0.56% among 360,000; in the data active means activity change below about -65%; inconclusive means mostly about -30% to -63%
Target sequence (O00167 whole entry, looked up): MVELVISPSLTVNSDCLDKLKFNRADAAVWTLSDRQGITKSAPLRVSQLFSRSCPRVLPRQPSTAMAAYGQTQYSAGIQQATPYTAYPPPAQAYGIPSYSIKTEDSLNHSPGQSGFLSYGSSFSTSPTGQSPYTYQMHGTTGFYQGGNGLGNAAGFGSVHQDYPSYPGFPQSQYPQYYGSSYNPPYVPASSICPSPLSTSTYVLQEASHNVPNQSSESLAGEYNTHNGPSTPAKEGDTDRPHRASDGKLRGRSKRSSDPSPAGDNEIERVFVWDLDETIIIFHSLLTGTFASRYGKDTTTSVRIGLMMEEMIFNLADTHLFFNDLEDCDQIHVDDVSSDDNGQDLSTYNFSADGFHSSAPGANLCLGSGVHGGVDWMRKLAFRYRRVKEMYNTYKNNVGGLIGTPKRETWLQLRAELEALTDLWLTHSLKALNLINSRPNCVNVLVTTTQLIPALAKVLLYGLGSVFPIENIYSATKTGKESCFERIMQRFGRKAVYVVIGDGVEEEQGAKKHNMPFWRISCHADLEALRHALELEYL
Target sequence (Q15475 whole entry, looked up): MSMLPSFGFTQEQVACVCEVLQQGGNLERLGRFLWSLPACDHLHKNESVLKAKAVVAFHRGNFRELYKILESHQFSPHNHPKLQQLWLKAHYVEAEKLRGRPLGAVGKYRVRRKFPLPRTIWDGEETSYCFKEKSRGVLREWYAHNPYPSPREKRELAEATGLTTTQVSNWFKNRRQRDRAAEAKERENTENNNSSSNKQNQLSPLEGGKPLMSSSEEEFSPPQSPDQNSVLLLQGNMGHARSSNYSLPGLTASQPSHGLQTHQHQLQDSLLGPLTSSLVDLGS
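Six1/Eya2 binding was read as AlphaScreen signal after compounds were pinned into GST-Six1 plus His-tagged Eya2 (5X stock 250/500 nM) in pH 8.0 Tris/NaCl/TCEP buffer, beads added, then incubated 1 h, 37 C, dark.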
IL1B secr inh = blocks inflammasome-driven IL-1 beta release; THP-1 LPS/ATP IL-1B secretion, AlphaLISA, 16 h; active compounds read low; activity change, % at 57.5 µM; hit rate 4.7% among 360,000; in the data active means activity change below about -50%; inconclusive means mostly about -30% to -49%
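THP-1 cells pretreated 1 hr with compounds (up to 57.5 uM final), then stimulated with LPS (250 ng/mL final) plus ATP (1.25 mM final); secreted IL-1B measured by AlphaLISA after 16 hr, decreased signal indicating inhibition.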
DT40 TDP1 CPT = growth inhibition of DT40 Tdp1-/-;hTDP1 cells with camptothecin (screen for TDP1 inhibitors); AID 686979; Potency, µM (doses to about 46.2 µM), usual class: inhibitors; chicken DT40 Tdp1-/-;hTDP1 cells + 20 nM CPT, ATP luminescence, 48 h; hit rate 12% among 420,000; further: nearly all actives have a fitted effect of over 55% in size
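Chicken DT40 Tdp1-/- cells stably complemented with human TDP1 were seeded at 400 cells/well in medium containing 20 nM camptothecin, exposed to pin-transferred compounds, and grown at 37 °C for at least 48 hr. Viability was read as ATP luminescence.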
TDP1 cell noCPT = qHTS for Inhibitors of human tyrosyl-DNA phosphodiesterase 1 (TDP1): qHTS in cells in absence of CPT; DT40 Tdp1-/- hTDP1 cells, no CPT, ATP luminescence, 48 h; Potency, µM (doses to about 46.2 µM), hits mostly inhibitors; hit rate 15% among 420,000; AID 686978, 2013; further: nearly all actives have a fitted effect of over 55% in size
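A cellular qHTS used chicken DT40 cells lacking endogenous Tdp1 but carrying stably transfected human TDP1. Compounds were applied without camptothecin, and cell growth kinetics were judged by ATP-dependent luminescence after ≥48 hr.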
TDP1 inh = inhibitors of human tyrosyl-DNA phosphodiesterase TDP1; recombinant TDP1, AlphaScreen DNA substrate cleavage; hit rate 0.28% among 350,000; AID 485290; Potency, µM (top dose mostly 130 µM), actives largely listed as inhibitors; Q9NUW8; further: nearly all actives have a fitted effect of over 40% in size
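Tdp1 1 nM final; 15 min RT w/ cpd; substrate 15 nM, 5 min; beads 10 ug/ml, 10 min; AlphaScreen read. Neg ctrl: no enzyme.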
A number is an active result; 0 = inactive; ? = inconclusive; - = not tested or not shown; [ ] = remark or other dose. Compounds with a hit are over-represented: about 18% of the library has one in this group of screens. Unless noted, the call rests on the fitted dose curve; in most records, active means well fitted curve in the direction sought with a large enough effect; inconclusive means small, poorly fitted or top-dose-only effect, or another doubt; inactive means no such curve, though single readings can be large; an effect the other way counts as inactive or inconclusive.

SMILES	CtBP-E1A inh	Six1-Eya2 blk	IL1B secr inh	DT40 TDP1 CPT	TDP1 cell noCPT	TDP1 inh
CCOc1ccc(-c2nonc2NC(=O)c2oc3cc(C)ccc3c2C)cc1OCC	-	-	-	0	0	0
CC(C)C[C@H]1CNC(=O)C(=O)N1C[C@@H]1CCCN1C[C@H](Cc1ccc(O)cc1)N1C[C@H](Cc2ccccc2)N(CC2CCCCC2)C(=O)C1=O	0	0	-59	?	?	-
CS(=O)(=O)Nc1cccc(-c2cnc3ccccc3n2)c1	0	0	0	0	20.6µM	-
COc1ccc(C=CC(=O)c2ccc3cc(OC)c(OC)cc3c2)cc1OC	0	0	-97.6	?	5.8µM	-
O=C(c1[nH]c(C(F)(F)F)nc1-c1ccccc1)N1CCN(c2ccncc2)CC1	0	0	0	0	0	-
CCC(C)(C)NC(=O)C1CCC(CNS(=O)(=O)c2ccc3c(c2)CC(C)N3C(C)=O)CC1 (stereo not given)	-	-	-	16.4µM	11.6µM	0
CCOc1ccc(CCN2C(=O)C(=O)N([C@@H](Cc3ccccc3)CN3CCC[C@H]3CN3C(=O)C(=O)NC[C@@H]3Cc3ccc(O)cc3)C[C@@H]2CC(C)C)cc1	0	0	0	?	?	-
O=C(CC(C(=O)O)c1cccc(Cl)c1)c1ccccc1 (stereo not given)	0	0	0	0	0	-
COc1cccc(N2CCN(C(=O)c3cc4c(s3)-c3ccccc3OC4)CC2)c1	0	0	0	0	0	0
CCc1ccc(-c2nc(SCC(=O)NCC3CCCO3)c(-c3ccc(F)cc3)[nH]2)cc1 (stereo not given)	-	-	-	?	18.4µM	0
CC(C)[C@H](NC(=O)c1ccccc1F)C(=O)OCC(=O)NC(=O)NC1CCCCC1	0	0	0	?	0	0
CCOC(=O)C1CCCN(S(=O)(=O)c2ccc3c4c2CC(=O)N4CC(C)S3)C1 (stereo not given)	0	0	0	?	18.4µM	-
COc1ccc(-c2ccc3c(c2)c(-c2cccs2)c(-c2cc(OC)cc(OC)c2)n3C)cc1	0	0	0	?	23µM	0
Cc1cc(C)nc(Nc2nc(C(N)Cc3ccc(Cl)cc3)cs2)n1 (stereo not given)	0	0	?	18.4µM	18.4µM	-
Cc1nnsc1C(=O)NC1CCCc2c1cnn2-c1ccc(F)cc1F (stereo not given)	0	0	0	6.5µM	5.8µM	0
CCN(C1CCCCC1)S(=O)(=O)c1ccc(-n2cnnn2)c(C)c1	0	0	0	0	0	0
O=C(CNC(=O)c1ccc(Br)o1)Nc1cccc(-c2cnc3ccccc3n2)c1	0	0	0	?	7.31µM	0
CCn1c(Cc2cccc3ccccc23)nnc1SCC(=O)Nc1nccs1	0	0	0	?	?	0
C=CCn1c(=O)c2ccc(C(=O)NCc3ccccc3)cc2n(Cc2ccc(Cl)cc2)c1=O	0	0	0	?	?	0
CCOc1ccc(-n2cc(-c3ccccc3)c3c(N4CCN(c5ccccc5OC)CC4)ncnc32)cc1	-	-	-	11.6µM	16.4µM	0
FC(F)(F)c1ccccc1-c1cncnc1NCCN1CCOCC1	-	-	-	1.03µM	1.46µM	-
CCOc1ccc(C(=O)c2cn(CC(=O)Nc3ccc4c(c3)OCO4)c3ccc(OCC)cc3c2=O)cc1	-	-	-	?	3.26µM	0
CC(NC(=O)c1ccccc1)c1nnc(SCC(=O)NC2CCCC2)n1C (stereo not given)	0	0	0	0	0	-
COC(=O)CNC(=O)CSc1nc2sccc2c(=O)n1-c1ccccc1	0	0	0	0	0	0
C=C(C)c1ccc(C(C)(C)NC(=O)N2CCN(C)CC2)cc1	0	0	0	16µM	21µM	0
SMILES	CtBP-E1A inh	Six1-Eya2 blk	IL1B secr inh	DT40 TDP1 CPT	TDP1 cell noCPT	TDP1 inh
Cc1cc(NC(=O)Nc2nc3c(s2)CCCCCC3)ccc1Br	-	-	-	21µM	18µM	0
CCOc1ccc(OCC)c(NC(=O)CCc2nc3cccnc3n2-c2ccccc2)c1	-	-	-	21µM	?	0
CC(C)C[C@H](NC(=O)c1[nH]cnc1C(=O)N[C@@H](C)C(=O)OC(C)(C)C)C(=O)OCc1ccccc1	-	0	0	?	16µM	0
CN(C)CCCN=Cc1c(O)n(Cc2ccccc2)c(=O)c2ccccc12	0	0	?	?	0	0
CCC(C)Nc1nc(N)c([N+](=O)[O-])c(Nc2ccccc2OC)n1 (stereo not given)	0	0	-88	?	?	0
CCc1nc2ccc(C(=O)NCc3ccccc3OC)cn2c1N(CC)Cc1cccc(Br)c1	0	0	0	26µM	?	-
COc1ccc(-c2ccc(=O)n(Cc3c(F)cccc3Cl)n2)cc1	-	0	0	14.6µM	7.31µM	-
COCCn1c(SCC(=O)NCC(c2ccccc2)N(C)C)nc2sc3c(c2c1=O)CCC3 (stereo not given)	0	0	0	0	0	-
COc1cccc(-c2cc(C(=O)Nc3cc(C)nn3-c3ccccc3)no2)c1	0	0	0	0	0	0
CC(=O)Nc1nc2ccccc2n1Cc1ccccc1Cl	0	0	-56	21µM	8.2µM	-
CCOC(=O)/C=C/c1cc(F)ccc1O	0	0	0	0	0	-
CC[C@]12c3[nH]c4cc(CCC(=O)N(C)C)ccc4c3CCN1C(=O)[C@@H](CC(=O)NCCC1=CCCCC1)C[C@@H]2C(=O)N1CCN(C(=O)C2CC2)CC1	0	0	?	?	?	0
C[C@H](CO)N1C[C@H](C)[C@@H](CN(C)S(C)(=O)=O)Oc2c(NC(=O)Cc3ccccc3)cccc2C1=O	0	0	0	0	0	0
Cc1nn(C(=O)c2ccco2)c(C)c1CN1C(=O)c2ccccc2C1=O	0	0	0	0	0	0
CCC(C)NC(=O)Cc1cn(C)c2ccccc12 (stereo not given)	0	0	0	0	0	0
Cc1ccc2oc(=O)c(/C=C(\O)CC(C)C)nc2c1	0	0	0	23µM	0	0
COc1ccc(-c2c(C)nn3c(N4CCCCCC4)cc(C)nc23)cc1OC	0	0	-82	23µM	26µM	-
CCOC(=O)N1CCN(C(=O)c2ccc(Cn3c(=S)[nH]c4cc(C(=O)OC)ccc4c3=O)cc2)CC1	-	0	0	?	8.2µM	0
CC1(C)N=C(N)N=C(N)N1c1ccc(Oc2ccc(Cl)cc2)c(Cl)c1	0	0	-86.0	2.59µM	1.46µM	-
Cc1ccc(Nc2nnc(C3C(=O)N(C)C4(C)CC3c3cc(Br)ccc3O4)s2)cc1 (stereo not given)	0	0	0	?	?	0
